A short description of experiment [1]: qHTS assay for measurement of the activity of small molecule inhibitors on Zika virus induced Caspase-3 activity in human iPSC derived neural progenitor cells (hNPCs) (AID 1224857). Note: % of control where 0% means no effect; nearly all actives have a fitted effect of over 65% in size. An outline of the steps:
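Percent inhibition of virus-induced caspase-3/7 luminescence (Caspase-Glo), scaled between uninfected cells and Zika-infected cells. hNPCs received compound 1 hr before ZIKV at 2 FFU/cell, with 6 hours infection at 37 C.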
A general note: Quantitative high-throughput screening tests each substance at several concentrations.

The nature of experiment [2]: qHTS assay for measurement of the activity of small molecule inhibitors on Zika virus induced Caspase-3 activity in human astrocytoma cells (AID 1224859).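 Note: plate controls were ZIKV-infected untreated cells for no effect and uninfected cells for full effect.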 The procedure, abridged:
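Luminescent caspase-3/7 read-out (30 min reagent, room temperature) in human SNB-19 cells infected 6 h with ZIKV (2 FFU/cell) after 1 h compound pre-incubation; Data were normalised to uninfected and infected wells.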

Experiment [3] is described as follows: qHTS assay to identify small molecule inhibitors of chordoma cells - UCH-1 (AID 1259355). Note: nearly all actives have a fitted effect of over 55% in size. Note: potency is the fitted concentration of half-maximal effect; series mostly up to about 46 µM. The procedure, abridged: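 Cells (800/well) were seeded and left overnight at 37 C, 5% CO2, then treated with drugs at 15 concentrations plus a combination mix of auranofin, camptothecin, doxorubicin, rubitecan and topotecan. Viability after 48hr was read by CellTiter-Glo luminescence.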

The nature of experiment [4]: qHTS assay to identify small molecule inhibitors of chordoma cells - UCH-2 (AID 1259356). Note: series mostly up to about 46 µM; % is set by controls: 0 for no effect and ±100 for the full control effect.

A number with no mark means an inactive call. Inconclusive results are not listed. The source made the active and inactive calls. Calls come from the whole dose curve; as a rule, active = well fitted curve in the direction sought with a large enough effect; inconclusive = small, poorly fitted or top-dose-only effect, or another doubt; inactive = no such curve, though single readings can be large; an effect the other way counts as inactive or inconclusive.

Results on 33 compounds are retold here after PubChem BioAssay (NCATS).

Take `CCOC(=O)/C=C(C)/C=C/C=C(C)/C=C/c1c(C)cc(OC)c(C)c1C`: the outcome in experiment [1] and in experiment [2] was inactive. Further, the Potency result in experiment [3] and in experiment [4] was “inactive” each time.

For `CCCC(=O)Nc1ccc(OCC(O)CNC(C)C)c(C(C)=O)c1` (configuration not stated), the compound was called inactive in experiment [1] and in experiment [2]. The Potency entry in experiment [3] and in experiment [4] was “inactive” each time.

As for `Cc1ccnc(NS(=O)(=O)c2ccc(N)cc2)n1`, the compound was called inactive in experiment [1] and in experiment [2]. Moreover, the Potency entry in experiment [3] and in experiment [4] was “inactive” throughout.

`CC(C)(Oc1ccc(Cl)cc1)C(=O)O`: the compound was classed as inactive in experiment [1] and in experiment [2]. For the same compound, the Potency entry in experiment [3] and in experiment [4] was “inactive” throughout.

Turning to `CC(C)NC[C@@H](O)COc1cccc2ccccc12`, the compound was classed as inactive in experiment [1] and in experiment [2]. Besides, the Potency result in experiment [3] and in experiment [4] was “inactive” each time.

As to `c1ccc(OCc2ccc(CCCN3CCOCC3)cc2)cc1`, the compound was classed as inactive in experiment [1] and in experiment [2]. Besides, the Potency entry in experiment [3] and in experiment [4] was “inactive” throughout.

Consider `CC(C)N=C(N)/N=C(\N)Nc1ccc(Cl)cc1`, for which the outcome in experiment [1] and in experiment [2] was inactive. Also, the Potency result in experiment [3] and in experiment [4] was “inactive” throughout.

In the case of `C[N+]1(CCCCC[N+]2(C)CCCC2)CCCC1`, the outcome in experiment [1] and in experiment [2] was inactive. The Potency result in experiment [3] and in experiment [4] was “inactive” each time.

Consider `Cc1c(C)n(CCN(C)C)c2ccc(C(=O)OCCN(C)C)cc12`, for which the compound was called inactive in experiment [1] and in experiment [2]. For the same compound, the Potency result in experiment [3] and in experiment [4] was “inactive” each time.

Turning to `Cc1cc(N)c2cc(NC(=O)Nc3ccc4nc(C)cc(N)c4c3)ccc2n1`, the compound was classed as inactive in experiment [1] and in experiment [2]. For the same compound, the Potency result in experiment [3] and in experiment [4] was “inactive” throughout.

With `Nc1cc(Cl)c(NC2=NCCN2)c(Cl)c1`, the compound was called inactive in experiment [1] and in experiment [2]. Also, the Potency entry in experiment [3] and in experiment [4] was “inactive” each time.

For the compound `Nc1ccc(/C=C/c2ccc(N)cc2S(=O)(=O)O)c(S(=O)(=O)O)c1`, the activity change, negative = inhibition was -14.7% [at 0.568 µM] in experiment [1] and -3.2% [at 0.568 µM] in experiment [2]. Moreover, the Potency result in experiment [3] and in experiment [4] was “inactive” each time.

In the case of `COc1cccc(OC)c1C(=O)N[C@@H]1C(=O)N2[C@@H]1SC(C)(C)[C@@H]2C(=O)O`, the compound was classed as inactive in experiment [1] and in experiment [2]. Besides, the Potency result in experiment [3] and in experiment [4] was “inactive” each time.

On to `CCOC(=O)[C@H](CCc1ccccc1)N[C@@H](C)C(=O)N1Cc2ccccc2C[C@H]1C(=O)O`, for which the call in experiment [1] and in experiment [2] was inactive. Moreover, the Potency entry in experiment [3] and in experiment [4] was “inactive” in each case.

Consider `Oc1ccc(Cl)c2cccnc12`, for which the call in experiment [1] and in experiment [2] was inactive. For the same compound, the Potency entry in experiment [3] and in experiment [4] was “inactive” each time.

Take `COc1cc(C=C2CCC/C(=C\c3ccc(O)c(OC)c3)C2=O)ccc1O`: the result in experiment [1] and in experiment [2] was inactive. In addition, in experiment [3], the Potency was 31.6 µM (active). In addition, the Potency result in experiment [4] is “inactive”.

With `CN1C(CCl)Nc2cc(Cl)c(S(N)(=O)=O)cc2S1(=O)=O` (configuration not stated), the compound was classed as inactive in experiment [1] and in experiment [2]. Besides, the Potency result in experiment [3] and in experiment [4] was “inactive” throughout.

As to `O=c1[nH]c(=O)n([C@H]2C[C@H](O)[C@@H](CO)O2)cc1C(F)(F)F`, the result in experiment [1] and in experiment [2] was inactive. Also, the Potency entry in experiment [3] and in experiment [4] was “inactive” throughout.

On to `COc1cc(N)c(Cl)cc1C(=O)NC1CCN(CCCOc2ccc(F)cc2)CC1OC` (configuration not stated), for which the outcome in experiment [1] and in experiment [2] was inactive. For the same compound, the Potency entry in experiment [3] and in experiment [4] was “inactive” in each case.

For the compound `C[C@]12CC[C@H]3[C@@H](CCC4=CC(=O)CC[C@@]43C)[C@@H]1CC[C@@H]2C(=O)CO`, the call in experiment [1] and in experiment [2] was inactive. The Potency result in experiment [3] and in experiment [4] was “inactive” throughout.

On to `CC(Cc1ccccc1)(NC(=O)CN)c1ccccc1` (configuration not stated), for which the call in experiment [1] and in experiment [2] was inactive. Moreover, the Potency result in experiment [3] and in experiment [4] was “inactive” in each case.

For `NC(=O)c1cc[n+](CC2=C(C(=O)[O-])N3C(=O)[C@@H](NC(=O)Cc4cccs4)[C@H]3SC2)cc1`, the compound was classed as inactive in experiment [1] and in experiment [2]. In addition, the Potency result in experiment [3] and in experiment [4] was “inactive” in each case.

For the compound `O=C(OCCOCCO)c1ccccc1Nc1cccc(C(F)(F)F)c1`, the compound was called inactive in experiment [1] and in experiment [2]. Besides, the Potency entry in experiment [3] and in experiment [4] was “inactive” throughout.

In the case of `Nc1nc2ncc(CNc3ccc(C(=O)N[C@@H](CCC(=O)O)C(=O)O)cc3)nc2c(=O)[nH]1`, the outcome in experiment [1] and in experiment [2] was inactive. Further, the Potency entry in experiment [3] and in experiment [4] was “inactive” each time.

Consider `CCCCCCCCCCCCCCCCOP(=O)([O-])OCC[N+](C)(C)C`, for which the compound was classed as inactive in experiment [1] and in experiment [2]. The Potency result in experiment [3] and in experiment [4] was “inactive” throughout.

On to `COc1cc2c(cc1OC)C(=O)C(CC1CCN(Cc3ccccc3)CC1)C2` (configuration not stated), for which the result in experiment [1] and in experiment [2] was inactive. In addition, the Potency entry in experiment [3] and in experiment [4] was “inactive” throughout.

Consider `CCN1CCN(c2cc3c(cc2F)c(=O)c(C(=O)O)cn3C2CC2)CC1`, for which the compound was called inactive in experiment [1] and in experiment [2]. Besides, the Potency entry in experiment [3] and in experiment [4] was “inactive” throughout.

As for `CC(Cc1cccc(C(F)(F)F)c1)NCCOC(=O)c1ccccc1` (configuration not stated), the compound was called inactive in experiment [1] and in experiment [2]. Moreover, the Potency entry in experiment [3] and in experiment [4] was “inactive” throughout.

For the compound `C/C=C/c1ccc(OC)cc1`, the outcome in experiment [1] and in experiment [2] was inactive. Besides, the Potency entry in experiment [3] and in experiment [4] was “inactive” in each case.

Consider `COC1=CC(=O)C[C@@H](C)[C@]12Oc1c(Cl)c(OC)cc(OC)c1C2=O`, for which the compound was classed as inactive in experiment [1] and in experiment [2]. Moreover, the Potency entry in experiment [3] and in experiment [4] was “inactive” in each case.

For the compound `N[C@@H](CCC(=O)N[C@@H](CS)C(=O)NCC(=O)O)C(=O)O`, the result in experiment [1] and in experiment [2] was inactive. Also, the Potency entry in experiment [3] and in experiment [4] was “inactive” throughout.

For `Cc1c(C)n(Cc2ccccc2)c2ccc(C(=O)OCCN(C)C)cc12`, the compound was called inactive in experiment [1] and in experiment [2]. Moreover, the Potency entry in experiment [3] and in experiment [4] was “inactive” throughout.

As to `C[C@]12C=CC(=O)C=C1CC[C@@H]1[C@@H]2[C@@H](O)C[C@@]2(C)[C@H]1CC[C@]2(O)C(=O)CO`, the call in experiment [1] and in experiment [2] was inactive. For the same compound, the Potency entry in experiment [3] and in experiment [4] was “inactive” throughout.
